Results filed as inconclusive are left out. Active and inactive are the calls of the source. The call rests on the fitted dose curve; in most records, active means well fitted inhibition curve with a large enough effect; inconclusive means small, poorly fitted or top-dose-only effect, or effect the other way; inactive means flat fitted curve, though single readings scatter.
The compounds below were run against Ubiquitin carboxyl-terminal hydrolase 2 (Homo sapiens) (UniProt O75604) (assay: Ub-rhodamine 110 based assay for inhibitors Ubiquitin-specific Protease USP2a). Conditions: USP2a Ub-rhodamine110 cleavage, fluorescence; series mostly up to 38.3 µM.
Chain of Ubiquitin carboxyl-terminal hydrolase 2 (Homo sapiens) (O75604 whole entry, looked up): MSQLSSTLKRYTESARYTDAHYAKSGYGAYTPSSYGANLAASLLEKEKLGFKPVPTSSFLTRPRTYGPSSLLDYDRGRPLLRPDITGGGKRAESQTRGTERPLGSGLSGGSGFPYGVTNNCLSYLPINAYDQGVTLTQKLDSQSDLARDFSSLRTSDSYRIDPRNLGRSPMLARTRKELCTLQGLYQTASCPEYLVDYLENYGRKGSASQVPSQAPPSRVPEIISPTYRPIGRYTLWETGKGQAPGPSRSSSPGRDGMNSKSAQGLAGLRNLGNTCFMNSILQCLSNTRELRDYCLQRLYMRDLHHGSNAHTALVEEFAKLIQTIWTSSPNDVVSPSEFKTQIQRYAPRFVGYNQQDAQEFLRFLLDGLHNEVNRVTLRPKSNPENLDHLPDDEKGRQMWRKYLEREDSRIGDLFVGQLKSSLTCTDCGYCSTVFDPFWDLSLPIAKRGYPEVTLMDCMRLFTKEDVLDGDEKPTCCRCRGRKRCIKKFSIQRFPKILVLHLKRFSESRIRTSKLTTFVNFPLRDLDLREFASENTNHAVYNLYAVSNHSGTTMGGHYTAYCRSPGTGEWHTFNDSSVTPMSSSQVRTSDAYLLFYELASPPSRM
Procedure, shortened: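 Kinetic fluorescence (485/531 nm) read each minute over 7 min after adding Ub-Rhod110 (150 nM final) to USP2a (5 nM final). The enzyme had 30 min RT exposure to compounds beforehand in Tris pH 8.0 buffer with CaCl2, CHAPS and beta-ME.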
Further: nearly all actives have a fitted effect of over 50% in size.
Potency means the concentration at half of the fitted maximal effect.

Potency, active:
COc1ccc(/C=N\NC(=O)c2cc(O)c(O)c(O)c2)cc1COc1ccc(C(=O)OCC(C)C)cc1 2.82 µM
Cc1ccc(C2(C)NC(=O)N(CC(=O)c3ccc(Cl)s3)C2=O)cc1 (centres undefined) 11.2 µM
O=C(O)C1Nc2c(O)cc(Cl)c([N+](=O)[O-])c2C2C=CCC12 (centres undefined) 3.98 µM
O=C1S/C(=C\C=C\c2ccco2)C(=O)N1c1ccc(O)cc1 8.91 µM
O=C(CSc1nccc(=O)[nH]1)N1N=C2/C(=C/c3ccco3)CCCC2C1c1ccco1 (centres undefined) 10 µM
C#CCOCCOCCOCCNc1nc(N2CCN(C(=O)CCCCCCCCCCNC(=O)[C@@H](CCSC)n3cc(CCO)nn3)CC2)nc(N2CCN(C(=O)CCCCCCCCCCNC(=O)[C@H](CCCN=C(N)N)n3cc(C[C@@H](C)CC)nn3)CC2)n1 10 µM
C[C@@H]1CN([C@H](C)CO)C(=O)Cc2cc(NS(=O)(=O)c3ccc(Cl)cc3)ccc2O[C@H]1CN(C)Cc1ccc(C(F)(F)F)cc1 10 µM
O=C1COc2ccc(C(=O)COC(=O)/C=C/c3ccc(Br)o3)cc2N1 2.24 µM
Cc1c2c(=O)n(-c3nc4ccccc4s3)nc-2cc(O)n1Cc1ccccc1 6.31 µM
O=C1N=c2ccccc2=C1c1sc(Nc2ccc(O)cc2)nc1O 7.94 µM
CC(C)c1ccc2c(c1)c(SC(C)(C)C)c(CC(C)(C)C(=O)O)n2Cc1ccc(Cl)cc1 7.08 µM

Potency, inactive:
CSCCC(NC(=O)c1cc(C(C)(C)C)oc1C)C(=O)O (centres undefined)
C=CCn1c(NCc2cc(C)ccc2O)nc2ccccc21
O=C(NC(=S)N1CCCc2ccccc21)c1ccc([N+](=O)[O-])cc1
CCn1c(CN2CCOCC2)nnc1SCC(=O)Nc1ccc(C(C)=O)cc1
CCOC(=O)N1CCC(NC(=O)c2ccc(OC)c(CN3CC(=O)N4CCCC4C3=O)c2)CC1 (centres undefined)
Cc1c(NC(=O)C2CCCN2S(=O)(=O)c2ccc(Cl)cc2)c(=O)n(-c2ccccc2)n1C (centres undefined)
COc1ccc(-c2[nH]ncc2/C=C(/C#N)C(=O)NC2CCCCC2)cc1
CNc1sc(C(=O)c2ccc(F)cc2)c(N)c1-c1nc2ccccc2s1
CCCCC(OC(=O)c1cc2occc2n1C)C(=O)NCC1CCCO1 (centres undefined)
CCOc1ccc(NC(=O)N(CCCN2CCOCC2)Cc2cccnc2)cc1
CCC(C)c1ccc(O)c(N)c1 (centres undefined)
Cc1cc(C(=O)Nc2ccccc2N2CCOCC2)c2ccccc2n1
COC(=O)c1[nH]c2ccc(C)cc2c1NC(=O)CN1CCCc2ccccc21
COc1ccc2[nH]c(=O)c(CN(Cc3ccco3)Cc3nnnn3Cc3ccccc3)cc2c1
Cc1cc(C)c2c(N=CN(C)C)c(C(=O)N3CCN(c4ncccn4)CC3)sc2n1
CC(C)n1c(/C=C/[C@H](O)C[C@H](O)CC(=O)O)c(-c2ccc(F)cc2)c2ccccc21
CNc1nc(OCCNC(=O)Nc2ccccc2)nc(N2CCOCC2)n1
Cc1c(O)c(CN2CCCC2)cc2c3c(c(=O)oc12)CCC3
O=C(CCc1nc(-c2ccccc2F)no1)NC1CCCCCC1
O=C(CNC(=O)C1CCCCC1)NC1=NCCS1
COc1ccc(/C=C(\NC(=O)c2ccc(OC)c(OC)c2)C(=O)N2CCN(C)CC2)cc1
COc1ccccc1C1NC(c2ccccc2OC)C(C)C(=O)C1C (centres undefined)
COc1ccc(-n2c(=S)[nH]c3cc(C(=O)Nc4cc(OC)c(OC)c(OC)c4)ccc3c2=O)c(OC)c1
C/C(Cn1nnc2ccccc21)=N\OC(=O)c1ccccc1C
CCOc1ccccc1C(=O)N[C@H](C(=O)Nc1ccc(OC)c(S(=O)(=O)N2CCOCC2)c1)C(C)C
Cc1cc(Cl)ccc1NC(=S)NCCCN1CCCC1=O
CC(C)CCn1c(CN2CCN(C(=O)c3ccco3)CC2)nc2c1c(=O)n(C)c(=O)n2C
Cc1n[nH]c(C)c1S(=O)(=O)N1CCCC(C(=O)NC2CCCc3ccccc32)C1 (centres undefined)
